Results: PubChem BioAssay AID720609 (Broad Institute, 2013)
Measured potencies and affinities stand elsewhere. Activity calls are given as the source filed them.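 Rule for the calls: active = viability signal falls with a fitted half-maximal concentration at or below a set limit at all three treatment times; inconclusive = treatment times disagree, or a flat partial drop, or poor fit; inactive = inactive at every treatment time.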

Test: HeLa cell viability over time, late-stage follow-up, mechanism study for HRAS target identification, CellTiter-Glo ATP luminescence, 8-48 h, dry powder (AID 720609)
Conditions: series mostly up to 35 µM

## CCC(=O)N(c1ccc(OC)c(Cl)c1)C(C(=O)NCCc1ccccc1)c1cccs1 (configuration not stated)
  outcome: inactive

## Cc1onc(C(=O)N2CCN(C(c3ccncc3)c3ccncc3)CC2)c1[N+](=O)[O-]
  outcome: inactive
